Shown are actives, neighbours in structure and some others; about 3.9% of the full set was active somewhere.
Wnt bcat act = activators of Wnt/beta-catenin signaling; Wnt/beta-catenin reporter cell assay, activator, plate reader; activation, % at 9.35 µM; 300,000 tested, 1.2% active; AID 743398; in the data active = activation above about 30%, passing the limit was not always enough; inconclusive = no clear call, values can overlap the other calls
HSF1 inhib = HSF1 inhibition | NIH3T3-HGL HSE-luciferase, MG132-induced, luminescence 8 h; hits give low values | activity change, negative = inhibition, % at 7.5 µM (by protocol) | 300,000 tested, 0.77% active;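 active = more than half of replicate wells show activity change below -50%, luminescence cut by over half; inconclusive = some wells, but at most half, below -50%; inactive = no replicate well below -50%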;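 also: luciferase reports HSF-1 transcriptional activity via heat shock element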
MITF act = activators of MITF-driven TRPM1 promoter activity in SK-MEL-5 cells. SK-MEL-5 TRPM1-promoter luciferase, 24 h; % of positive control, neutral wells = 0. 300,000 tested, 0.75% active. activation, % at 12.5 µM;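 active = mean activation of at least 80% with every replicate also reaching 80%; inconclusive = mean reaches 80% but some replicate falls short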
HSF1 activator = increases HSF-1 driven luciferase reporter signal; NIH3T3-HGL HSF-1 luciferase reporter, MG132, 8 h; 100% = twice DMSO control signal; AID 504408; activation, % at 9 µM; 300,000 tested, 1.7% active;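 active = mean replicate activation of at least 50% with a set share of replicates each reaching 50%; inconclusive = only one of those two conditions met; inactive = mean below 50% and too few replicates reaching it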
esBAF inh = inhibitors of esBAF chromatin remodeling in mouse ES cells; Bmi1-luciferase knock-in reporter, 24 h; 100% = twice the neutral-well signal; reporter increase, % at 12.5 µM; 350,000 tested, 2% active; in the data active = activation above about 40%; inconclusive = no clear call, values can overlap the other calls;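 also: a rise in the Bmi1 reporter signal indicates esBAF inhibition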
Hits are given with their value; n = inactive; u = inconclusive; x = no result given.

SMILES	Wnt bcat act	HSF1 inhib	MITF act	HSF1 activator	esBAF inh
COc1ccc(/C=C/C(=O)O/N=C(\N)c2ccccc2)cc1OC	46.2	n	n	n	x
COc1ccccc1C(=O)C1CCCN(C(=O)c2ccc(C(C)=O)s2)C1 (configuration not stated)	n	n	n	n	x
O=C(CN1CCOCC1)N[C@@H]1CC[C@@H](CCNC(=O)C2CCCC2)O[C@@H]1CO	x	x	x	x	n
c1ccc(CCNc2ccccn2)nc1	n	x	n	x	x
Cn1c(CCNC(=O)c2ccco2)nc2cc(NC(=O)c3ccccc3)ccc21	32	n	89	n	46
COc1ccc(C(=O)Nc2nnc(SCC(=O)Nc3ccc(NC(C)=O)cc3)s2)c(OC)c1	35.6	n	n	n	n
Cc1ccc(C(=O)NN=CC(=O)c2ccccc2)c(C)c1	34	x	n	x	n
CO[C@@H]1CN(C)C(=O)c2ccc(NC(=O)C3CCOCC3)cc2OC[C@H](C)N(CC2CC2)C[C@H]1C	x	x	x	x	n
C[C@@H]1CCCCO[C@H](CN(C)C(=O)CCC(F)(F)F)[C@@H](C)CN([C@H](C)CO)C(=O)c2cc(NC(=O)C3CCCCC3)ccc2O1	x	x	x	x	n
Cc1nn(-c2ccccc2)c(Cl)c1/C=N/Nc1nc2ccccc2n1C	u	n	n	63.1	x
C[C@H]1CN([C@@H](C)CO)C(=O)c2cc(NC(=O)Nc3ccc(F)cc3)ccc2O[C@@H]1CN(C)S(=O)(=O)c1cn(C)cn1	x	x	x	x	n
COCCN(CCOC)c1ncnc2c1cnn2-c1ccccc1	n	n	n	n	n
C[C@@H]1CCCCO[C@@H](CN(C)C(=O)Nc2ccccc2)[C@@H](C)CN([C@H](C)CO)C(=O)c2cc(NC(=O)CCC(F)(F)F)ccc2O1	x	x	x	x	n
COCC(=O)N(C)C[C@@H]1Oc2cc(Br)ccc2S(=O)(=O)N([C@@H](C)CO)C[C@@H]1C	x	x	x	x	n
NC(=O)c1ccsc1NC(=O)c1ccc2c(c1)CCCC2	n	n	n	n	n
CCCCOc1ccc(NC(=O)c2cnc(C)cn2)cc1	n	n	n	n	58.2
COc1ccc2cc(/C=C/C(=O)N3CCN(CC(=O)N4CCCCCC4)CC3)ccc2c1	x	n	n	61.4	x
O=C(Nc1ccc(F)c(Cl)c1)c1ccc2sc([C@H]3C[C@H](O)[C@@H](CO)O3)nc2c1	n	x	x	x	62
N/C(=N\OC(=O)COc1ccc(Cl)cc1Cl)c1ccccn1	n	n	n	74	n
COc1ccc2nc3cc(Cl)ccc3c(Nc3cc(C(C)C)c(O)cc3C)c2c1	n	n	n	187	n
Nn1c(SCc2cccc(F)c2)nnc1-c1cccnc1	n	n	x	n	n
O=C(C[C@H]1C=C[C@@H](NS(=O)(=O)c2ccccc2)[C@H](CO)O1)NCc1ccccc1F	x	x	x	x	n
CC(C)C(=O)Nc1ccc2c(c1)C(=O)N(C)[C@@H]1CC[C@H](CC(=O)NCCCN(C)C)O[C@@H]1CO2	x	x	x	x	n
CCCC(=O)Nc1ccc2c(c1)OC[C@H](C)N(C(=O)C1CCCC1)C[C@H](C)[C@H](OC)CN(C)C2=O	x	x	x	x	n
COc1ccc2c(c1)C(=NN)c1cc(OC)ccc1-2	x	n	n	n	43
SMILES	Wnt bcat act	HSF1 inhib	MITF act	HSF1 activator	esBAF inh
CCNC(=O)[C@@H]1N[C@@H]2c3ccc(-c4cccc(C(=O)N(C)C)c4)c(=O)n3C[C@@H]2[C@H]1CO	x	x	x	x	n
COc1ccc(C(=O)COc2ccccc2C#N)cc1	46	n	x	n	x
COc1ccc(Cc2nc3ccc(C(=O)N(C)CCn4ccnc4)cc3o2)cc1OC	n	n	n	n	48
Clc1ccc2nc(-c3ccc(Cl)nc3)[nH]c2c1	n	n	n	n	58
CNC(=O)C[C@H]1CC[C@H]2[C@@H](COc3ccc(NC(=O)c4ccccc4F)cc3C(=O)N2C)O1	x	x	x	x	n
CC1=NN(c2cccc(C(=O)O)c2)C(=O)/C1=C\C=C/c1ccccc1	n	n	x	100	x
Cc1ccc(-c2nc3ccsc3c(=O)o2)cc1	50	n	n	n	x
NC(=O)c1ccsc1NC(=O)C1CCCCC1	n	-57	n	n	n
CCOC(=O)CNC(=O)c1sc(NC(=O)c2ccccc2F)nc1C	n	n	n	n	57
CCn1c(C)cc(/C=C2/SC(=S)NC2=O)c1C	n	n	n	n	x
COc1cc(C)c(S(=O)(=O)N2CCN=C2c2ccccc2)cc1C	x	n	n	56.1	x
CCC(=O)Nc1ccc(NC(=O)c2cccc(OC)c2)nc1	x	n	u	n	n
CCOc1ccc(-c2cn3ccccc3n2)cc1	n	x	n	x	x
CCCCOc1ccc(C(=O)N/N=C/c2cn[nH]c2-c2ccc(OC)c(OC)c2)cc1	n	n	n	54	n
COc1ccccc1-c1ccc(Nc2ccc(C(=O)N3CCOCC3)cc2)nn1	x	x	n	x	n
COc1ccc(CN(C)C[C@@H]2Oc3c(NC(=O)Nc4ccc(F)cc4)cccc3C(=O)N([C@@H](C)CO)C[C@H]2C)cc1	x	x	x	x	n
Cc1ccc(NC(=O)c2ccccc2O)cc1	n	n	n	82	n
Cn1ccsc1=NC(=O)c1ccc(Cl)c([N+](=O)[O-])c1	n	n	n	n	83
Cc1ccccc1C(=O)NC(=S)Nc1sc2c(c1C#N)CCC(C)C2 (configuration not stated)	n	n	n	n	n
Cc1nc(-c2ccc(NC(=O)c3ccccc3C)cc2)cs1	n	n	n	n	85.7
COc1ccc(N=C(C)C2=C(O)c3ccccc3C2=O)cc1	58	n	n	67	x
N#Cc1ccc(Cl)cc1NC(=O)COC(=O)c1ccc(S(=O)(=O)N2CCCC2)cc1	n	n	x	55	n
CCC(=O)N(C)C[C@H]1Oc2cc(-c3ccc(C)cc3)ccc2S(=O)(=O)N([C@H](C)CO)C[C@H]1C	x	x	x	x	n
COC(=O)Cn1c(C)nc2c(sc3nc(C)cc(C)c32)c1=O	x	n	91	n	u
C=CCN1c2ccccc2[C@]23C[C@@H](C(=O)OC)N(C(=O)OCC)C2=NC(C(=O)OC)=C(C(=O)OC)[C@H]13	n	n	n	n	n
SMILES	Wnt bcat act	HSF1 inhib	MITF act	HSF1 activator	esBAF inh
COc1cccc(OCC(=O)O/N=C(\N)c2ccncc2)c1	n	n	n	n	46.9
COc1cccc(-c2cnc3c(c2)C(=O)N([C@@H](C)CO)C[C@H](C)[C@@H](CN(C)C(=O)Nc2ccccc2F)O3)c1	x	x	x	x	n
Cc1ccc(NC(=S)NNC(=S)Nc2ccc(C)cc2)cc1	n	x	n	x	x
CCNC(=O)C[C@@H]1CC[C@H]2[C@@H](COC[C@@H](O)CN2S(=O)(=O)c2ccccc2F)O1	x	x	x	x	n
Cc1ccc(C(=O)c2ccccc2C(=O)OCC(=O)NC(C)(C)C)cc1	n	n	n	n	n
Cc1noc(C)c1S(=O)(=O)Nc1ccc2c(c1)C(=O)N([C@@H](C)CO)C[C@H](C)[C@H](CN(C)S(=O)(=O)c1ccc(Cl)cc1)OCCCC[C@H](C)O2	x	x	x	x	n
CC(C)(C)C(=O)OCc1nc(-c2ccc(F)cc2)cs1	n	n	110	n	u
Cc1c(C(=O)NCc2ccco2)oc2c(F)cccc12	n	x	n	x	n
O=c1[nH]c(/C=C/c2ccccn2)nc2ccccc12	n	n	n	n	44

High-throughput results: PubChem BioAssay, Broad Institute
